# Sampled rows, rich in hits. Any-hit rate of the full collection: about 21%.
# Shiga inhibitor: inhibitors of Shiga toxin in Vero cells. 290,000 compounds, 9.2% hits. Vero cells, Shiga toxin protein synthesis inhibition reporter. inhibition, % at 38.7 µM; in the data active means inhibition mostly above about 28%, no sharp cut-off; inactive means mostly below about 43%
# Pf growth 96h: P. falciparum growth inhibition at 96 hours; Potency, µM (highest dose often 28.7 µM), hits mostly inhibitors; 320,000 compounds, 6.9% hits; P. falciparum luciferase reporter growth, 96 h
#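 Delayed-death screen, second-generation endpoint: infected erythrocytes, 2% hematocrit, 0.05% parasitemia final; 96 hours at 37 C, 5% CO2; luciferase detection reagent; luminescence decrease equals reduced growth.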
# Cycloheximide cs: counter-screen hit for Shiga toxin inhibitors, cycloheximide; cell reporter, cycloheximide protein synthesis inhibition counterscreen; 300,000 compounds, 12% hits; max response, %; AID 2314; in the data active means max response mostly above about 13%, no sharp cut-off; inactive means mostly below about 14%; further: read at 38.3 µM for the half of the compounds with a filed dose
# SARS PLpro yeast: inhibitors of SARS-CoV papain-like protease in yeast. S. cerevisiae expressing SARS-CoV PLpro, growth rescue. Potency, µM (series often up to 32.9 µM), most hits filed as activators. 330,000 compounds, 0.19% hits. AID 485353; calls by dose curve; further: nearly all actives have a fitted effect of over 55% in size
# Pf growth 48h: inhibits P. falciparum growth in the first generation, 48 h | P. falciparum luciferase growth in erythrocytes, 48 h | Potency, µM (doses to about 28.7 µM), actives largely listed as inhibitors | 310,000 compounds, 5.9% hits | AID 504832
#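 Luciferase-expressing parasites in RBCs, 2% Hct / 0.1% parasitemia final; RPMI 1640 + 0.5% Albumax; 37 C, 5% CO2, one generation; luminescence read-out, lower signal = inhibition.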
# NS1 function inh: inhibitors of influenza NS1 protein function; Potency, µM (highest dose often 46.1 µM); 270,000 compounds, 0.4% hits; AID 2326; calls by dose curve; further: actives are rising curves; nearly all actives have a fitted effect of over 50% in size
#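 Read-out: OD600 growth recovery of NS1-expressing budding yeast. Cells grown overnight at 30C in -URA glucose medium, washed, resuspended and diluted 1:100 in 2% galactose assay medium, pH 6.0. Same strain lacking NS1 served as positive control.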
# Numbers stand for hits; i = inactive; ? = inconclusive; nt = no result shown; [ ] = dose if it differs, or a comment. Unless noted, the call rests on the fitted dose curve; in most records, active means well fitted inhibition curve with a large enough effect; inconclusive means small, poorly fitted or top-dose-only effect, or another doubt; inactive means no such curve, though single readings can be large or run the other way.
SMILES,Shiga inhibitor,Pf growth 96h,Cycloheximide cs,SARS PLpro yeast,Pf growth 48h,NS1 function inh
N#C/C(C(=O)N1CCOCC1)=C1/SC(Cc2ccccc2Cl)C(=O)N1c1ccccc1 (configuration not stated),i,?,i,?,i,i
CCSc1nc2c(sc3ccccc32)c(=O)n1C(C)C,i,13µM,i,i,nt,i
CC(=O)CCc1ccccc1,nt,i,nt,i,?,nt
CS(=O)(=O)N(CC(=O)N1CCN(c2ccccc2F)CC1)c1cc(C(F)(F)F)ccc1Cl,i,10µM,i,i,nt,i
COc1ccc2c(c1)OC[C@H]1[C@H]2N2C(=O)c3cc(OC)c(OC)cc3NC(=O)[C@@]2(C)[C@H]1c1ccccc1,nt,6.6µM,nt,i,2.3µM,nt
CC1=C/C(=C\c2ccc(Br)o2)C(=O)O1,i,i,i,i,i,i
Cc1cc(C)c2cc(CN(CCO)C(c3nnnn3Cc3ccc(F)cc3)C(C)C)c(=O)[nH]c2c1 (configuration not stated),i,12µM,i,i,?,i
Cc1cc2ncc(-c3ccc(Cl)cc3)c(N)n2n1,63.6,i,43.5,i,i,i
CCNC(=O)N1CCN(CCCC(c2ccc(F)cc2)c2ccc(F)cc2)CC1,nt,1.7µM,nt,nt,1.5µM,i
COc1cc(-c2nnc(SC(C)C(=O)Nc3c(C)n(C)n(-c4ccccc4)c3=O)o2)cc(OC)c1OC (configuration not stated),i,nt,i,i,i,i
CCOc1ccc2c(c1)c1nnc(SCC(=O)NC3CC3)nc1n2C,i,?,i,i,i,i
CCCCCOc1ccc(CSC(=N)N)cc1[N+](=O)[O-],i,0.47µM,i,i,?,i
COc1ccc(/C=N/NC(=O)CCSc2nc3ccccc3s2)cc1OC,i,?,i,i,i,i
Cc1ccc(-n2nc(C)c3c(C)c(CCC(=O)NCC4CCCO4)c(=O)n(C)c32)cc1 (configuration not stated),i,?,i,i,?,i
Cn1cc(CN2CCC(C(=O)Nc3ccc(Oc4ccccc4F)cc3)CC2)cn1,i,?,i,i,i,i
O=C(Nc1ccn(Cc2ccc(Cl)cc2)n1)c1ccccc1,90,i[5.75 µM],21,i,i,nt
Cc1ccsc1/C=C/C1=Cc2c(sc(NC(=O)CSc3n[nH]c(N)n3)c2C#N)C(C)(C)C1,i,8.28µM,i,i,nt,i
O=C(COC(=O)C1CC(=O)N(Cc2ccccc2)C1)Nc1ccccc1F (configuration not stated),i,?,i,i,i,nt
N#CC1=C(N)Oc2cc3ccccc3cc2C1c1cccnc1 (configuration not stated),i,?,i,i,?,i
COc1ccccc1/C=N/OCc1cc(C(C)=O)ccc1OC,i,i,i,i,i,i
Cc1noc(C)c1NC(=O)N(C)C[C@H]1Oc2ccc(NS(=O)(=O)c3ccc(F)cc3)cc2C(=O)N([C@H](C)CO)C[C@@H]1C,nt,nt,nt,i,nt,nt
CC(C(=O)Nc1ccccc1-c1ccccc1)N(C)Cc1nc2ccccc2c(=O)[nH]1 (configuration not stated),i,?,i,i,i,nt
C=CCn1c(N2CCOCC2)nc2c1c(=O)[nH]c(=O)n2C,i,i,i,i,?,nt
C/C(=N\NC(=O)CCCNc1ccccc1)c1ccncc1,i,?,i,i,i,i
O=C1CN(C(=O)/C=C/c2ccc(Cl)cc2Cl)CCN1,59,i,34,i,i,nt
SMILES,Shiga inhibitor,Pf growth 96h,Cycloheximide cs,SARS PLpro yeast,Pf growth 48h,NS1 function inh
CCCCN1CC(COc2ccccc2)OC1=O (configuration not stated),i,2.9µM,i,i,i,i
COc1ccc2c(CSc3nnc(-c4cccnc4)n3-c3ccccc3F)cc(=O)oc2c1,i,6.6µM,i,i,?,i
Cn1ccnc1CN1CCCCC1C(=O)Nc1ccc(Oc2cccnc2)cc1 (configuration not stated),i,13µM,i,i,?,i
Cc1ccc(-c2cc3ncc(C#N)c(N)n3n2)cc1,69.4,i,24.1,i,i,nt
Cc1ccc(C2NC(=O)c3c(sc4c3CCN(C)C4)N2)s1 (configuration not stated),67,?,33,i,i,i
O=C(NC(=S)Nc1ccccc1Br)C1CCCC1,143,i,38,i,i,i
CCN(CC)C(=O)CSc1nnc(-c2cc3ccccc3cc2O)n1CC,i,i,i,i,8.3µM,i
CCOC(=O)C1=CN(c2cccc(F)c2)C=C(C(=O)OCC)C1c1cc(OC)c(O)c([N+](=O)[O-])c1,i,?,i,i,10µM,i
Cc1ccc(-c2cc(C(F)F)nc(NCC3CCCO3)n2)cc1 (configuration not stated),48,i,16,i,i,i
